According to PubChem BioAssay AID493191 (Broad Institute, 2011):
Among all 1,300 compounds or so, about 330 (25%) were called active. How the calls were made is not given here. Not all results are given here. A call without a number means that no potency is given here. Potency and affinity values are given separately.

assay: MALME3 melanoma cell viability loss, dose response, orthogonal assay for MITF inhibitor project, CellTiter-Glo, cherry-picked (AID 493191); conditions: CellTiter-Glo luminescence, 24 h; series mostly up to 35 µM

Row | SMILES | outcome
1 | Cc1cc(C(=O)O/N=C(\N)c2ccncc2)ccc1[N+](=O)[O-] | inactive
2 | Cc1c(NC(=O)C(C)OC(=O)c2ccc([N+](=O)[O-])s2)c(=O)n(-c2ccccc2)n1C (configuration not stated) | inactive
3 | CCCCOc1ccc(-c2ncc([N+](=O)[O-])cn2)cc1 | inactive
4 | CC(C)(C)N=Cc1cc(-c2ccccc2)sc1O | inactive
5 | O=C(N/N=C/c1ccc([N+](=O)[O-])o1)c1sc2ccccc2c1Cl | inactive
6 | C(#Cc1ccccc1)C[N+]1(CC#Cc2cccc3ccccc23)CCCC1 | inactive
7 | CSCCNC(=O)c1ccc2nc(Cc3ccccc3F)oc2c1 | inactive
8 | O=C(CSC(=S)N1CCCCC1)c1c(F)cccc1F | inactive
9 | CN(Cc1ccccc1)C1=CC(=[N+]2CCCCC2)CC(C)(C)C1 | inactive
10 | CCOc1cccc(C(=O)NC2=NCCS2)c1 | inactive
11 | CCOC(=O)N1CCC(NC(=O)C2CCCN(Cc3nc(-c4cccc(C)c4)oc3C)C2)CC1 (configuration not stated) | inactive
12 | [2H]C(CCOS(N)(=O)=O)c1ccc(C(C)(C)C)cc1 (configuration not stated) | inactive
13 | N/C(=N\OC(=O)c1ccc([N+](=O)[O-])cc1)c1ccc(Br)cc1 | inactive
14 | COc1cc(/C=C/C(=O)N2CCC=CC2=O)cc(OC)c1OC | inactive
15 | c1ccc(C[n+]2cccc3c4ccccc4ccc32)cc1 | inactive
16 | CCCCN(CC)CCCNC(=O)c1cc2c(=O)n(CC)c3ccccc3c2s1 | inactive
17 | CC1(C)CC(=O)C=C(NC2=CC3OC(c4ccccc4)OCC3OC2=O)C1 (configuration not stated) | inactive
18 | C(=N\Nc1cc(N2CCCCC2)ncn1)/c1ccco1 | inactive
19 | Clc1ccc(-c2nc(-c3ccncc3)no2)c(Cl)c1 | inactive
20 | O=C(Cc1cccs1)NCc1ccc(Cl)cc1Cl | inactive
21 | CC(C)n1cc(/C=C/c2cc[n+](C)cc2)c2ccccc21 | inactive
22 | O=C(Nc1nc(-c2ccccn2)cs1)c1ccc(F)c(S(=O)(=O)N2CCOCC2)c1 | inactive
23 | Cc1ccc(-c2cn3cc(C)ccc3n2)cc1 | inactive
24 | O=C(CSc1ccccn1)c1ccc2c(c1)OCO2 | inactive

Row | SMILES | outcome
25 | COc1cccc(NC(=O)c2cc3c(=O)n4ccccc4nc3n(CC(C)C)c2=N)c1 | inactive
26 | CCOC(=O)N1C(=O)[C@](CC)(c2ccccc2)N1C(=O)OCC | inactive
27 | CCOC(=O)c1cn2nc(Oc3ccccc3)ccc2n1 | inactive
28 | C/C(=N\Nc1cc(N2CCOCC2)ncn1)c1ccccc1 | inactive
29 | CC1(C)Cc2c(sc(NC(=O)Nc3ccccc3)c2C(N)=O)CO1 | inactive
30 | O=S(=O)(c1ccc(Cl)cc1)N1CCN(Cc2ccc(O)c3ncccc23)CC1 | inactive
31 | Cc1ccc(C)c(S(=O)(=O)N2CCN(Cc3ccc(O)c4ncccc34)CC2)c1 | inactive
32 | CN(C)CCNC(=O)COc1ccc(C23CC4CC(CC(C4)C2)C3)cc1 | inactive
33 | CN(C)c1ccc(/C=C2\SC(=O)N(CCc3nnc(N)s3)C2=O)cc1 | inactive
34 | Cc1[nH]n(-c2ccccc2)c(=O)c1N=Nc1cccc(C(=O)O)c1 | inactive
35 | C/C(=C\c1ccccc1)C(=O)Nc1ccc(Cl)cn1 | inactive
36 | O=[N+]([O-])c1ccccc1OCCCOc1cccc2cccnc12 | inactive
37 | O=[N+]([O-])c1cc(CN2CCN(c3ccccc3)CC2)c(O)c2ncccc12 | inactive
38 | Cc1ccc(-c2cn(-c3ccc(SC(F)F)cc3)c3[n+]2CCC3)cc1 | inactive
39 | C#CC(=O)N(c1ccc(OC)cc1OC)C(C(=O)NC1CCCC1)c1cccs1 (configuration not stated) | inactive
40 | COc1ccc(N(CC(=O)NCC2CCCO2)S(=O)(=O)c2ccccc2)cc1OC (configuration not stated) | inactive
41 | C#CC(=O)N(c1ccc(OC)c(OC)c1)C(C(=O)NC1CCCC1)c1cccs1 (configuration not stated) | inactive
42 | Cc1ccc(NC(=O)c2ccc(OCC3CCCO3)cc2)c(C)c1 (configuration not stated) | inactive
43 | CN(C)/C=N/c1ncc(C(=O)c2ccccc2)s1 | inactive
44 | Cc1ccc2nc(Cc3ccc(N)cc3)oc2c1 | inactive
45 | CCc1nc2oc3ccccc3c(=O)c2cc1C(=O)OC | inactive
46 | COc1ccc(C(C(=O)NC2CCCCC2)N(C(=O)CCl)c2ccc(OC)cc2)cc1 (configuration not stated) | inactive
47 | COCCN(C(=O)CCl)C(C(=O)NC1CCCCC1)c1ccccc1C (configuration not stated) | inactive
48 | COc1ccc(N(C(=O)CCl)C(C(=O)NC2CCCCC2)c2cccnc2)cc1 (configuration not stated) | inactive

Row | SMILES | outcome
49 | Cc1cc(NC(=O)c2ccc(Cl)cc2Cl)no1 | inactive
50 | COCn1c(COc2ccccc2)nc2ccccc21 | inactive
51 | COc1ccc(Br)cc1/C=C/C(=O)c1ccc(NC(C)=O)cc1 | inactive
52 | O=C(N/N=C/c1ccccc1Cl)c1n[nH]c2c1CCCC2 | inactive
53 | Nc1c(N(CCC2=CCCCC2)C(=O)COc2ccc([N+](=O)[O-])cc2)c(=O)[nH]c(=O)n1Cc1ccccc1 | inactive
54 | Nc1ccc(Oc2cccc(Oc3ccc(N)cc3)c2)cc1 | inactive
55 | O=[N+]([O-])c1ccc(Sc2cc[n+]([O-])c3ccccc23)c([N+](=O)[O-])c1 | inactive
56 | Cc1ccc(O)c(NC(=O)c2ccc3c(c2)C(=O)N(CC(C)C)C3=O)c1 | inactive
57 | O=C(Nc1ccc2c(c1)OCCO2)c1cccc(Cl)c1Cl | inactive
58 | O=C(Nc1ccc2nc3n(c(=O)c2c1)CCCC3)c1cc([N+](=O)[O-])ccc1F | inactive
59 | CC(C)CN=C(NS(=O)(=O)c1ccccc1)C(Cl)(Cl)Cl | inactive
60 | CC(=O)c1c(C)[nH]c(C(=O)Nc2ccc(C)c(C)c2)c1C | inactive
61 | Cc1ccc(C(=O)Nc2nc3ccc(Cl)cc3s2)o1 | inactive
62 | Cc1cc(C(F)(F)F)c2c(N)c(C(=O)Nc3cc(C)on3)sc2n1 | inactive
63 | O=C(Nc1nc2ccccc2s1)c1ccccc1[N+](=O)[O-] | inactive
64 | CN(c1ccc2nc3ccccc3c(=O)n2n1)C1CCCCC1 | inactive
65 | CCOc1ccccc1-c1nc(-c2ccc(C)nc2OC)no1 | inactive
66 | CC(=O)Nc1nc(C)c(-c2csc(Nc3cccc(C(C)=O)c3)n2)s1 | inactive
67 | COc1ccccc1-c1nc(-c2ccc(C)nc2OC)no1 | inactive
68 | CS(=O)(=O)c1nc(-c2ccc(F)cc2)cc(C(F)(F)F)n1 | inactive
69 | CCOC(=O)c1cnc2c(ccc3ccccc32)c1N | inactive
70 | Cc1ccc(NC(=O)c2ccc([N+](=O)[O-])s2)cc1S(=O)(=O)N1CCOCC1 | inactive
71 | O=C(Nc1ccc(Cl)c(S(=O)(=O)N2CCOCC2)c1)c1ccc(OCC2CCCO2)cc1 (configuration not stated) | inactive
72 | O=C(N/N=C\c1cc(Br)ccc1O)c1ccc(S(=O)(=O)N2CCCCC2)cc1 | inactive

Row | SMILES | outcome
73 | O=C(Nc1ccc(S(=O)(=O)N2CCCCCC2)cc1)c1[nH]ncc1[N+](=O)[O-] | inactive
74 | O=C(Nc1cccc(Cl)c1)Nc1cc(S(=O)(=O)N2CCCCC2)ccc1Cl | inactive
75 | O=C1CN(c2ccccc2)C(=S)N1C(=O)c1ccc(Br)cc1 | inactive
76 | COc1ccc(NC(=O)c2cc(F)cc(F)c2)cc1Cl | inactive
77 | CN(C)c1ccc(NC(=O)Nc2ccc3c(c2)nnn3C)cc1 | inactive
78 | O=[N+]([O-])/C=C\c1ccc(N2CCOCC2)cc1 | inactive
79 | COc1ccc(C(NC(C)=O)c2ccc3cccnc3c2O)c(OC)c1 (configuration not stated) | inactive
80 | CCOC(=O)c1ccc2nc(C)c(CCC(C)=O)c(Cl)c2c1 | inactive
81 | COc1ccc(C(=O)Nc2ccc(C)cn2)c(OC)c1 | inactive
82 | CC(C)N1C(=O)S/C(=C\c2ccc(-c3ccc(Cl)c(C(=O)O)c3)o2)C1=O | inactive
83 | COC(=O)c1ccc(COc2ccc3c(c2)CCC3)o1 | inactive
84 | CN=c1scc(-c2ccccc2F)n1/N=C/c1ccc[nH]1 | inactive
85 | O=C(/C=C/c1ccc2c(c1)OCO2)N1CCCCC1 | inactive
86 | CCCC(=O)NC(c1ccc(OC)c(OC)c1)c1cc(Cl)c2cccnc2c1O (configuration not stated) | inactive
87 | CCC(=O)NC(c1ccccc1OC)c1ccc2cccnc2c1O (configuration not stated) | inactive
88 | COc1cnc(-c2ccccn2)nc1NC(C)C | inactive
89 | CCNC(=O)CC1C(=O)N(c2ccc(F)cc2)C(=O)N1CCc1ccc(OC)cc1 (configuration not stated) | inactive
90 | COc1ccc(C(=O)C(CN2CCOCC2)c2ccccc2)cc1 (configuration not stated) | inactive
91 | COc1ccc(C(=O)C(CN2CCCC2)c2ccccc2)cc1 (configuration not stated) | inactive
92 | COc1ccc(C(=O)CCNc2ccc(F)cc2)cc1 | inactive
93 | c1ccc(-n2ncc3c(NCc4cccs4)ncnc32)cc1 | inactive
94 | CC(C)(C)c1ccc(C(=O)Nc2sc3c(c2C(=O)O)CCC3)cc1 | inactive
95 | Cc1cc(C)c2c(N)c(C(=O)Nc3ncc(C)s3)sc2n1 | inactive
96 | O=C(CNC(=O)c1ccc(Br)cc1)c1ccccc1 | inactive

Row | SMILES | outcome
97 | O=C(CC(=O)c1ccccc1)Nc1ccccc1 | inactive
98 | C/C(=N/N=C(/C)c1cccs1)c1cccs1 | inactive
99 | CCC[n+]1c(C)sc2c3c(ccc21)CCCC3 | inactive
100 | Cn1cc([N+](=O)[O-])c(C(=O)Nc2cc(Oc3ccccc3)cc([N+](=O)[O-])c2)n1 | inactive
101 | Cc1nc2cc(NC(=O)Nc3cccc([N+](=O)[O-])c3)ccc2n1C | inactive
102 | Cc1cc(C)c2c(N)c(C(=O)N/N=C/c3cccnc3)sc2n1 | inactive
103 | O=C(O)C1CCN(C(=O)OCc2ccccc2)CC1 | inactive
104 | O=C(/C=C/c1ccccc1)Nc1cccc(C(=O)O)c1 | inactive
105 | CC1CC(C)CN(C(=O)/C=C/c2ccc([N+](=O)[O-])s2)C1 (configuration not stated) | inactive
106 | Cc1ccc(NC(=O)/C=C/c2ccc([N+](=O)[O-])s2)c(C)c1 | inactive
107 | O=C(/C=C/c1ccc([N+](=O)[O-])s1)N1CCCC1 | inactive
108 | CC(C)N=c1c([N+](=O)[O-])nn(C)n1O | inactive
109 | OCC1OC(n2cnc3c(NCc4ccco4)ncnc32)C(O)C1O (configuration not stated) | inactive
110 | CC(Oc1ccc(F)cc1)C(=O)Nc1nc(-c2ccccn2)cs1 (configuration not stated) | inactive
111 | CCC(=O)NCCc1nc2cc(NC(=O)c3cccc([N+](=O)[O-])c3)ccc2n1C | inactive
112 | CCN1CCc2c(sc(NC(=O)c3ccc(S(=O)(=O)N4CCCCCC4)cc3)c2C(=O)NC)C1 | inactive
113 | COc1ccc(NS(=O)(=O)c2cc(NC(=O)CNC(=O)c3cccc(OC)c3)ccc2C)cc1 | inactive
114 | O=C(Cn1cnc2ccccc2c1=O)Nc1ccc2c(c1)OCCO2 | inactive
115 | O=C(N/N=C\c1cc(Cl)ccc1O)c1ccc(S(=O)(=O)N2CCCCC2)cc1 | inactive
116 | O=C(Nc1ccc(F)c(Cl)c1)c1ccc2c(c1)OCO2 | inactive
117 | Cc1cc(C)n(-c2ccc(C(=O)Nc3ccc(C)c(S(=O)(=O)N4CCOCC4)c3)cc2)n1 | inactive
